Measurements published in PubChem BioAssay AID652098 (National Center for Advancing Translational Sciences (NCATS), 2013).
Activity calls are given as the source filed them.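 Rule for the calls: active = glucosylsphingosine level at or below 0.14 pmol/ug; inactive = the rest.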

Experiment: Extended Characterization of Activators of N370S glucocerebrosidase as a Potential Chaperone Treatment of Gaucher Disease: Glucosylsphingosine in Macrophages
Settings: Gaucher patient macrophages, glucosylsphingosine LC-MS/MS; active compounds read low
From the text: Glucocerebrosidase (GCase) catalyzes the hydrolysis of beta-glucocerebroside (GC) to glucose and ceramide in lysosomes. Mutations in the glucocerebrosidase gene result in Gaucher disease, an autosomal recessive lysosomal storage disorder. Many of the mutations encountered in patients with Gaucher disease are missense alterations that may cause misfolding, decreased stability and/or mistrafficking of this lysosomal protein. […] These inhibitors include iminosugar analogs and other inhibitors that were discovered as part of previous work. However, the enhancement of enzyme activity by the chaperone action of an enzyme inhibitor must be balanced against the direct inhibition of the enzyme. […] In this extended characterization of our probe, we have further characterized the activity of probes in relevant models of Gaucher disease. This assay attempts to quantitate glucosylsphingosine in patient-derived macrophages following compound incubation. NIH Chemical Genomics Center [NCGC] NIH Molecular Libraries Probe Production Centers Network [MLPCN] MLPCN Grant: MH086442 Assay Submitter (PI): Ellen Sidransky, NHGRI
Glucosylsphingosine was measured by liquid chromatography-tandem mass spectrometry as previously described by Tropak et al. Chembiochem 2008, 9, 2650-2662.

Which glucosylsphingosine level does the source give for `C#Cc1ccc(NC(=O)c2cnn3c(C)cc(C)nc23)cc1` here?
The glucosylsphingosine level was 0.135 pmol/µg (active).
